What all share (test): PBM binding z-score (relative to random genomic background probes); higher = stronger binding; sequences stand for … in GC…GCGATTGACAGCGTAGAATGAAGG
Experiment [1] deals with FXR:RXRa (NR concentration 270 nM, RXRa partner concentration 90 nM). Summed up: (§1)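 Random background probes are the reference for binding z-scores. These scores derive from regression-normalized fluorescence on custom Agilent 4×180K protein-binding microarrays incubated 1 h with ligand-free nuclear receptor dimers. Binding was detected with antibodies against each partner (one per run).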

Experiment [2] deals with LXRa:RXRa (NR concentration 270 nM, RXRa partner concentration 90 nM). Summed up:
as §1

Experiment [3] relates to LXRa homodimer (NR concentration 270 nM). Summed up:
as §1

Experiment [4] relates to LXRb:RXRa (NR concentration 270 nM, RXRa partner concentration 90 nM). Summed up:
as §1

Experiment [5] deals with LXRb homodimer (NR concentration 270 nM). Summed up:
as §1

In experiment [6] the test system is PPARa:RXRa (NR concentration 270 nM, RXRa partner concentration 90 nM). Summed up: as §1
Experiment [7] relates to PPARg:RXRa (NR concentration 180 nM, RXRa partner concentration 90 nM). Summed up: as §1
The subject of experiment [8] is PPARg:RXRa 270nM:90nM, anti-RXR (NR concentration 270 nM, RXRa partner concentration 90 nM). Summed up:
as §1

The test system of experiment [9] is PPARg:RXRa 30nM:10nM, anti-RXR (NR concentration 30 nM, RXRa partner concentration 10 nM). Summed up: as §1
The subject of experiment [10] is PPARg:RXRa 90nM:30nM, anti-RXR (NR concentration 90 nM, RXRa partner concentration 30 nM). Summed up: as §1
Experiment [11] relates to PPARg:RXRa DBDmut IVT, anti-RXR (DBD mutation: RXRa K156A/R161A, NR concentration 270 nM, RXRa partner concentration 90 nM). Summed up: as §1
Experiment [12] concerns PPARg:RXRa IVT, anti-PPARg (NR concentration 270 nM, RXRa partner concentration 90 nM). Summed up: as §1
The subject of experiment [13] is PPARg DBDmut:RXRa IVT, anti-PPARg (DBD mutation: PPARg1 K132A/R137A, NR concentration 270 nM, RXRa partner concentration 90 nM). Summed up: as §1
Experiment [14] concerns PPARg DBDmut IVT, anti-PPARg (DBD mutation: PPARg1 K132A/R137A, NR concentration 270 nM). Summed up:
as §1

Experiment [15] deals with PPARg homodimer (NR concentration 180 nM). Summed up: as §1
Experiment [16] has as its system PXR:RXRa (NR concentration 270 nM, RXRa partner concentration 90 nM). Summed up: as §1
The test system of experiment [17] is PXR homodimer (NR concentration 270 nM). Summed up:
as §1

The subject of experiment [18] is RARa:RXR (NR concentration 270 nM, RXRa partner concentration 90 nM). Summed up: as §1
For experiment [19], the system named is RARa homodimer (NR concentration 270 nM). Summed up: as §1
For experiment [20], the system named is RARb:RXRa (NR concentration 270 nM, RXRa partner concentration 90 nM). Summed up: as §1

In the supplement of paper PMC6555819 one finds PBM binding z-score data, which are given here for six sequences.

Take TCGAGTAGGTCAGTCGGGGCATTCAGCCAACATA: the PBM binding z-score in experiment [1] is 1.39; in experiment [2] it was 1.09; in experiment [3], -0.271; in experiment [4], 1.55; in experiment [5], -0.625; in [6], 2.56. For the same sequence, the PBM binding z-score in [7] was 2.27; in experiment [8] it was 2.87; in experiment [9], 1.39; in experiment [10], 2.2; in [11], 4.8; in experiment [12], 4.74. The PBM binding z-score in experiment [13] is 0.141; in experiment [14], -0.71; in [15] it was 1.14; in experiment [16], 1.71; in experiment [17], 0.855; in experiment [18], 1.47. Further, the figures for the PBM binding z-score in experiment [19] and in experiment [20] were -0.53 and 3.03, respectively.

CGAACTAGGTCAAGCACAGTGAATCTCCGCACGC: the PBM binding z-score in [1] is 4.1; in experiment [2], 2.35; in experiment [3], 0.195; in experiment [4], 1.67; in experiment [5], -0.136; in experiment [6], 4.74. Also, the PBM binding z-score in experiment [7] came to 7.62; in experiment [8], 6.72; in experiment [9], 4.49; in [10], 6.09; in experiment [11], 8.33; in experiment [12], 8.4. For the same sequence, the PBM binding z-score is 5.79 in experiment [13]; 3.74 in experiment [14]; 2.82 in experiment [15]; 1.18 in experiment [16]; -0.61 in experiment [17]; 2.31 in experiment [18]. For the same sequence, the PBM binding z-score in experiment [19] is 0.512; in [20] it was 3.98.

For the sequence ACTATTAGTTGCCTTAGGGCAACCGATACGACGC, the PBM binding z-score in [1] amounted to 0.218; in [2] it was 0.346; in experiment [3], 0.285; in [4] it was 0.202; in experiment [5], 0.935; in experiment [6], 0.287. Also, the PBM binding z-score is 0.672 in [7]; 0.279 in experiment [8]; 0.294 in experiment [9]; 0.358 in [10]; -0.0728 in experiment [11]; 0.674 in experiment [12]. Further, the PBM binding z-score in [13] was 0.726; in [14], 0.896; in experiment [15] it was 0.221; in [16] it was 0.335; in experiment [17], -0.148; in [18], 0.576. For the same sequence, the figures for the PBM binding z-score in [19] and in experiment [20] were 0.282 and 0.771, respectively.

For the sequence CAAACTAGGTCACCGGAAGGTCAAAGCCCGCATG, the PBM binding z-score in experiment [1] was 6.08; in [2], 5.95; in experiment [3], 4.27; in [4], 5.11; in [5] it was 1.45; in experiment [6], 6.06. The PBM binding z-score was found to be 9.85 in [7]; 7.89 in experiment [8]; 5.9 in experiment [9]; 7.57 in [10]; 8.25 in experiment [11]; 8.78 in [12]. The PBM binding z-score came out at 2.12 in experiment [13]; 2.03 in [14]; 5.32 in experiment [15]; 5.67 in experiment [16]; 1.53 in experiment [17]; 7.16 in experiment [18]. The PBM binding z-score in [19] was 2.71; in [20] it was 5.32.

CGTCCAAGGTCAGCAGGTCAGCGAAAGCGACGTG: the PBM binding z-score was 6.11 in experiment [1]; 4.35 in [2]; 0.407 in experiment [3]; 3.19 in experiment [4]; -0.541 in [5]; 4.9 in experiment [6]. The PBM binding z-score in [7] is 4.79; in experiment [8], 4.99; in [9], 1.45; in [10] it was 3.69; in [11], 3.38; in experiment [12], 3.9. Moreover, the PBM binding z-score in experiment [13] is -0.473; in [14] it was -0.272; in experiment [15], 3.39; in experiment [16], 4.07; in experiment [17] it was 0.421; in experiment [18], 5.3. For the same sequence, the PBM binding z-score came out at 1.49 in [19] and 5.43 in experiment [20].

As for GGAACGAGGGCAAAGTTAATAGCATCTGTCGACG, the PBM binding z-score in experiment [1] was 1.04; in [2], 0.812; in experiment [3], -0.00751; in experiment [4], 0.878; in experiment [5], -0.23; in experiment [6], 3.62. The PBM binding z-score is 5.8 in experiment [7]; 6.25 in [8]; 4.67 in experiment [9]; 6.67 in [10]; 4 in [11]; 4.19 in [12]. Moreover, the PBM binding z-score in experiment [13] was 0.116; in [14], -0.54; in experiment [15] it was 0.877; in [16] it was 1.19; in experiment [17], 0.225; in [18], 1.24. The PBM binding z-score was found to be 0.00739 in [19] and 2.55 in experiment [20].
